# According to PMC11062922 (Nature Chemical Biology, 2023):
# Read-outs that look alike come from different tables or passages of the source.
# Key:
# Design in all cases: species or system human, MV4-11 + K-562 + COLO205 + SK-N-BE2 + OVCAR-8
# CDK7 = conditions: read-out: apparent Kd, n = 1
# ERCC2 = conditions: read-out: apparent Kd, n = 1
# FER = conditions: read-out: apparent Kd, n = 1
# MARK4 = conditions: read-out: apparent Kd, n = 1
# PLK4 = conditions: read-out: apparent Kd, n = 1
# PRKAA1 = conditions: read-out: apparent Kd, n = 1
# PRKCQ = conditions: read-out: apparent Kd, n = 1
# PTK2B = conditions: read-out: apparent Kd, n = 1
# PTK2 = conditions: read-out: apparent Kd, n = 1
# RPS6KA6 = conditions: read-out: apparent Kd, n = 1
# STK10 = conditions: read-out: apparent Kd; compound concentrations:100 nM and 1000 nM (sheet 'Samples'); n = 1
# TNK2 = conditions: read-out: apparent Kd, n = 1
# CDKL5 = conditions: read-out: apparent Kd, compound concentrations: 100 nM and 1000 nM (sheet 'Samples'), n = 1
# DYRK1A = conditions: read-out: apparent Kd, compound concentrations: 100 nM and 1000 nM (sheet 'Samples'), n = 1
# PRKCD = conditions: read-out: apparent Kd, compound concentrations: 100 nM and 1000 nM (sheet 'Samples'), n = 1
# PRKD2 = conditions: read-out: apparent Kd, compound concentrations: 100 nM and 1000 nM (sheet 'Samples'), n = 1
# FLT3 = conditions: read-out: apparent Kd, compound concentrations: 100 nM and 1000 nM (sheet 'Samples'), n = 1
# LATS1 = conditions: read-out: apparent Kd; compound concentrations: 100 nM and 1000 nM (sheet 'Samples'), CATDS: 3.7276023026690398E-2; n = 1
# MYLK3 = conditions: read-out: apparent Kd, n = 1
# PRKD3 = conditions: read-out: apparent Kd, compound concentrations: 100 nM and 1000 nM (sheet 'Samples'), n = 1
# [1] = compound concentrations:100 nM and 1000 nM (sheet 'Samples')
smiles,measurement,setting,value
CS(=O)(=O)CCn1c(=O)c(Oc2ccc(F)cc2F)cc2cnc(NC3CCOCC3)nc21 [RO5027956-000],potency estimated from few doses,CDK7; [1],349 nM
same,potency estimated from few doses,ERCC2; [1],317 nM
same,potency estimated from few doses,FER; [1],431 nM
same,potency estimated from few doses,MARK4; [1],1950 nM
same,potency estimated from few doses,PLK4; [1],568 nM
same,potency estimated from few doses,PRKAA1; [1],1210 nM
same,potency estimated from few doses,PRKCQ; [1],998 nM
same,potency estimated from few doses,PTK2B; [1],417 nM
same,potency estimated from few doses,PTK2; [1],814 nM
same,potency estimated from few doses,RPS6KA6; [1],506 nM
same,potency estimated from few doses,STK10,2320 nM
same,potency estimated from few doses,TNK2; [1],521 nM
Cc1ccccc1-n1ncc(C(=O)c2ccccc2)c1N [RO1151248-000],potency estimated from few doses,"CDK7; compound concentrations: 100 nM and 1000 nM (sheet 'Samples'), CATDS: 3.2970650229379797E-2",492 nM
same,potency estimated from few doses,CDKL5; CATDS: 1.7260547192186899E-2,2240 nM
same,potency estimated from few doses,"ERCC2; compound concentrations: 100 nM and 1000 nM (sheet 'Samples'), CATDS: 3.4220969225155197E-2",462 nM
same,potency estimated from few doses,"FER; compound concentrations: 100 nM and 1000 nM (sheet 'Samples'), CATDS: 3.2819446415030699E-2",496 nM
same,potency estimated from few doses,"PLK4; compound concentrations: 100 nM and 1000 nM (sheet 'Samples'), CATDS: 2.3524551530655802E-2",946 nM
same,potency estimated from few doses,"PRKAA1; compound concentrations: 100 nM and 1000 nM (sheet 'Samples'), CATDS: 2.2348662654876499E-2",1060 nM
same,potency estimated from few doses,"PRKCQ; compound concentrations: 100 nM and 1000 nM (sheet 'Samples'), CATDS: 1.77818646264679E-2",2020 nM
same,potency estimated from few doses,"PTK2B; compound concentrations: 100 nM and 1000 nM (sheet 'Samples'), CATDS: 3.03657064915384E-2",568 nM
same,potency estimated from few doses,"PTK2; compound concentrations: 100 nM and 1000 nM (sheet 'Samples'), CATDS: 2.47359073742957E-2",848 nM
same,potency estimated from few doses,"RPS6KA6; compound concentrations: 100 nM and 1000 nM (sheet 'Samples'), CATDS: 3.3090095643126802E-2",489 nM
same,potency estimated from few doses,"TNK2; compound concentrations: 100 nM and 1000 nM (sheet 'Samples'), CATDS: 3.5082928227748202E-2",443 nM
CCn1c(-c2cccnc2O)nc2cnccc21 [SB-736715],potency estimated from few doses,DYRK1A; CATDS: 1.19408465116969E-2,2220 nM
same,potency estimated from few doses,"PLK4; compound concentrations: 100 nM and 1000 nM (sheet 'Samples'), CATDS: 1.6109346407018599E-2",1120 nM
same,potency estimated from few doses,PRKCD; CATDS: 1.16308056787147E-2,2390 nM
same,potency estimated from few doses,PRKD2; CATDS: 1.32694977387129E-2,1700 nM
same,potency estimated from few doses,"RPS6KA6; compound concentrations: 100 nM and 1000 nM (sheet 'Samples'), CATDS: 1.6792269740451799E-2",1030 nM
COc1cc[nH]c1/C=C1\C(=O)Nc2ccc(F)c(C#CC3(O)CCNCC3)c21.Cl [RO0282986-001],potency estimated from few doses,"CDK7; compound concentrations: 100 nM and 1000 nM (sheet 'Samples'), CATDS: 1.0726954600141701E-2",1020 nM
same,potency estimated from few doses,CDKL5; CATDS: 0.34989836845243499,2.99 nM
same,potency estimated from few doses,"ERCC2; compound concentrations: 100 nM and 1000 nM (sheet 'Samples'), CATDS: 1.0235233347988201E-2",1210 nM
same,potency estimated from few doses,FLT3; CATDS: 4.9574860121956603E-2,43.6 nM
same,potency estimated from few doses,LATS1,68.4 nM
same,potency estimated from few doses,"MARK4; compound concentrations: 100 nM and 1000 nM (sheet 'Samples'), CATDS: 1.45077611109678E-2",429 nM
same,potency estimated from few doses,"MYLK3; compound concentrations: 100 nM and 1000 nM (sheet 'Samples'), CATDS: 1.54633184822493E-2",368 nM
same,potency estimated from few doses,"PRKAA1; compound concentrations: 100 nM and 1000 nM (sheet 'Samples'), CATDS: 1.18517634082691E-2",741 nM
same,potency estimated from few doses,PRKCD; CATDS: 1.2203659987841E-2,680 nM
same,potency estimated from few doses,PRKD2; CATDS: 2.5801010504162801E-2,129 nM
same,potency estimated from few doses,PRKD3; CATDS: 3.6312689079161402E-2,71.4 nM
same,potency estimated from few doses,"RPS6KA6; compound concentrations: 100 nM and 1000 nM (sheet 'Samples'), CATDS: 1.2829138267775601E-2",590 nM
c1cnn2ncc(-c3ccnc(Nc4ccc5c(c4)OCCO5)n3)c2c1 [GW806290X],potency estimated from few doses,CDKL5; CATDS: 7.1122593361459902E-2,94.8 nM
same,potency estimated from few doses,DYRK1A; CATDS: 2.4296257212368499E-2,1020 nM
same,potency estimated from few doses,FLT3; CATDS: 9.3011022280108296E-2,61.9 nM
same,potency estimated from few doses,"MYLK3; compound concentrations: 100 nM and 1000 nM (sheet 'Samples'), CATDS: 2.0905091895042499E-2",1690 nM
same,potency estimated from few doses,PRKCD; CATDS: 2.1059848271292699E-2,1650 nM
NCC(NC(=O)c1cc(-c2cn[nH]c2)c(-c2ccnc3[nH]ccc23)s1)c1ccccc1.NCC(NC(=O)c1cc(-c2cn[nH]c2)c(-c2ccnc3[nH]ccc23)s1)c1ccccc1.O=C(O)C(F)(F)F.O=C(O)C(F)(F)F (centres unmarked) [GSK1325775A],potency estimated from few doses,PRKCD; CATDS: 4.2478831197515603E-2,712 nM
same,potency estimated from few doses,"PRKCQ; compound concentrations: 100 nM and 1000 nM (sheet 'Samples'), CATDS: 3.02069836024773E-2",2040 nM
CCN(CC)Cc1ccc(Nc2nccc(-c3cnn4ncccc34)n2)cc1 [GW780056X],potency estimated from few doses,"CDK7; compound concentrations: 100 nM and 1000 nM (sheet 'Samples'), CATDS: 2.0395381874141399E-2",1240 nM
same,potency estimated from few doses,FLT3; CATDS: 9.2784316233310501E-2,48.8 nM
same,potency estimated from few doses,PRKD2; CATDS: 2.64855086193518E-2,580 nM
same,potency estimated from few doses,PRKD3; CATDS: 3.09987339896893E-2,398 nM
COc1cc(Nc2nccc(-c3cnn4ncccc34)n2)cc(OC)c1 [GW801372X],potency estimated from few doses,CDKL5; CATDS: 4.3388944669180397E-2,141 nM
same,potency estimated from few doses,DYRK1A; CATDS: 3.9916528669642001E-2,170 nM
same,potency estimated from few doses,FLT3; CATDS: 0.110722345436643,22.4 nM
same,potency estimated from few doses,"PTK2; compound concentrations: 100 nM and 1000 nM (sheet 'Samples'), CATDS: 2.4454982719063802E-2",604 nM
CN(c1ccc(NC(=O)NCCN2CCOCC2)cc1)c1ccnc(Nc2ccc(CS(C)(=O)=O)cc2)n1.Cl [GW830365A],potency estimated from few doses,FLT3; CATDS: 0.17522141736576,107 nM
same,potency estimated from few doses,"PLK4; compound concentrations: 100 nM and 1000 nM (sheet 'Samples'), CATDS: 4.9779081320457601E-2",1320 nM
Cl.Cl.NC(CNC(=O)c1cc(Br)c(-c2ccnc3[nH]ccc23)s1)c1ccccc1.NC(CNC(=O)c1cc(Br)c(-c2ccnc3[nH]ccc23)s1)c1ccccc1 (centres unmarked) [GSK1322949A],potency estimated from few doses,CDKL5; CATDS: 2.6362691965297801E-2,1670 nM
same,potency estimated from few doses,DYRK1A; CATDS: 2.3831773073254899E-2,2230 nM
same,potency estimated from few doses,"PTK2; compound concentrations: 100 nM and 1000 nM (sheet 'Samples'), CATDS: 3.2827232082793402E-2",993 nM
CC(C)Nc1cc(-c2ccc3c(N)n[nH]c3c2)nc(N)n1 [GSK2221681A],potency estimated from few doses,MYLK3; [1],1410 nM
O=C1N=C(NCc2cccs2)O/C1=C\c1ccc2ncccc2c1 [RO4624208-000],potency estimated from few doses,DYRK1A; CATDS: 0.15601694862230001,53.8 nM
